Compound activity (PubChem)
Shown are actives, neighbours in structure and some others; about 19% of the full set was active somewhere.
HT1080-NT tox: qHTS for induction of synthetic lethality in tumor cells producing 2HG: qHTS for the HT-1080-NT fibrosarcoma cell line. HT-1080-NT fibrosarcoma viability, CellTiter-Glo ATP luminescence, 48 h. Potency, µM (doses to about 46.1 µM), inactives show at the top dose activity, negative = less viability, hits mostly cytotoxic. 1.6% of 360,000 active. AID 686970, 2013;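 note: NT is the 2HG producing partner of a matched IDH1 knockdown line; potency is the fitted concentration of half-maximal effect; 0% = DMSO-treated cells and -100% = media-only wells without cells; nearly all actives have a fitted effect of over 55% in size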
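Read-out is CellTiter-Glo luminescence after 10 minutes at room temperature, following 48 hours' compound treatment of HT-1080-NT cells (750 cells/well, RPMI, 5% FBS, 37 degrees C).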
HT1080 IDH1KD tx: qHTS for induction of synthetic lethality in tumor cells producing 2HG: qHTS for the HT-1080-IDH1KD cell line; HT-1080 IDH1 knockdown viability, ATP luminescence, 48 h; 2% of 360,000 active; Potency, µM (highest dose often 46.1 µM), inactives show at the top dose activity, negative = toxicity, actives largely listed as cytotoxic;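 note: potency is the fitted concentration of half-maximal effect; 0% = DMSO wells and -100% = cell-free medium wells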
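After a 2 h attachment period, IDH1KD HT-1080 cells took pin-transferred compound for 48 h at 37 °C; ATP-based luminescence after 10 min room-temperature reagent incubation reported viability.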
IL-1B inflam inh: qHTS for Inhibitors of Inflammasome Signaling: IL-1-beta AlphaLISA Primary Screen; THP-1 LPS/ATP IL-1B secretion, AlphaLISA, 16 h; stronger effect = lower value; activity change, % at 57.5 µM; 4.7% of 360,000 active; AID 743279, 2014; in the data active = activity change below about -50%; inconclusive = mostly about -30% to -49%
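Secreted IL-1B measured by AlphaLISA bead assay after 16 h compound exposure of THP-1 cells; compounds (final up to 57.5 uM) added 1 h before LPS (250 ng/mL) and ATP (1.25 mM) stimulation; lower signal means less secretion.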
DT40 TDP1 no CPT: qHTS for Inhibitors of human tyrosyl-DNA phosphodiesterase 1 (TDP1): qHTS in cells in absence of CPT | DT40 Tdp1-/- hTDP1 cells, no CPT, ATP luminescence, 48 h | Potency, µM (series often up to 46.2 µM), inactives show at the top dose activity change, negative = growth inhibition, actives largely listed as inhibitors | 15% of 420,000 active | AID 686978, 2013; note: potency is the fitted concentration of half-maximal effect; nearly all actives have a fitted effect of over 55% in size
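Luminescent ATP content (CellTiter-Glo) served as the growth readout. Knockout chicken DT40 cells expressing human TDP1 were exposed to compounds without camptothecin for a minimum 48 hr at 37 °C.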
DT40 TDP1 CPT: qHTS for Inhibitors of human tyrosyl-DNA phosphodiesterase 1 (TDP1): qHTS in cells in presence of CPT; 12% of 420,000 active; Potency, µM (doses to about 46.2 µM), for the others: at the highest dose activity change, negative = growth inhibition, actives largely listed as inhibitors; chicken DT40 Tdp1-/-;hTDP1 cells + 20 nM CPT, ATP luminescence, 48 h; AID 686979, 2013; note: potency is the fitted concentration of half-maximal effect; nearly all actives have a fitted effect of over 55% in size
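Chicken DT40 Tdp1-/- cells stably complemented with human TDP1 were seeded at 400 cells/well in medium containing 20 nM camptothecin, exposed to pin-transferred compounds, and grown at 37 °C for at least 48 hr. Viability was read as ATP luminescence.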
Starred values were filed as active, the others as inactive; ? = inconclusive; · = no result given. Unless noted, calls come from the whole dose curve; as a rule, active = well fitted curve in the direction sought with a large enough effect; inconclusive = small, poorly fitted or top-dose-only effect, or another doubt; inactive = no such curve, though single readings can be large; an effect the other way counts as inactive or inconclusive. Unless noted, % is set by controls: 0 for no effect and ±100 for the full control effect.

SMILES | HT1080-NT tox | HT1080 IDH1KD tx | IL-1B inflam inh | DT40 TDP1 no CPT | DT40 TDP1 CPT
CN1C[C@@H]2[C@@H]3C(=O)N(Cc4ccccc4)C(=O)[C@@H]3[C@](Cc3ccccc3)(C1=O)N2C(=O)c1ccc(F)cc1 | 2% | 0% | 2 | 5% | 10%
Cc1cccc(OCCNc2nc3c(c(=O)n(C)c(=O)n3C)n2C)c1 | 9% | 12% | -1 | 16µM* | 16µM*
Cn1c(NC(=O)c2ccc(F)cc2)c(-c2cccs2)c(=O)c2ccccc21 | 9% | -6% | -58* | ? | ?
CCOC(=O)c1c(NC(=O)CN(CC)CC)sc2c1CCN(C(=O)OCC)C2 | ? | ? | ? | 26µM* | ?
CC(=O)Nc1ccc(S(=O)(=O)NNc2ccc([N+](=O)[O-])cc2)cc1 | ? | 16µM* | -7 | ? | ?
COc1ccccc1-c1noc(-c2ccc(NCCc3ccccc3)c([N+](=O)[O-])c2)n1 | · | · | · | 2% | 3%
O=C(Nc1nc2ccccc2s1)c1cnccn1 | 2.8µM* | ? | 11 | ? | ?
CCN(CCCNC(=O)c1cc2cc3ccc(C)cc3nc2s1)c1ccccc1 | · | · | · | 26µM* | ?
CC(=C\C(=O)O)/C(=C/c1ccco1)C(=O)O | 19% | 5% | 12 | 20% | -16%
COc1ccc(S(=O)(=O)CC2(O)CCN(C(=O)C(C)(C)C)CC2)cc1 | 0% | 7% | 22 | 6% | 2%
Cc1nc2cc(NC(=O)C3(C)CCCN(C(C)C)C3)ccc2o1 (configuration not stated) | ? | 18% | 22 | 0% | 2%
O=C(CSc1nncs1)Nc1ccc2[nH]c(=O)[nH]c2c1 | 8% | -1% | 14 | 3% | 3%
COc1cccc(C2CC(=O)Nc3cc4c(cc32)CCC4)c1 (configuration not stated) | 23µM* | 26µM* | 63 | 2.6µM* | 4.1µM*
O=C(COc1ccc(Br)cc1CO)Nc1ccc(S(=O)(=O)N2CCCC2)cc1 | -4% | -19% | -57* | ? | ?
O=C(CSc1ncc(-c2ccccc2)n1-c1ccccc1)NCc1ccco1 | 7% | -24% | -2 | 16µM* | ?
Cc1ccc(NC(=O)CSc2nc3cc(C(=O)NCC4CCCO4)ccc3c(=O)n2CC2CCCO2)cc1 (configuration not stated) | -13% | -9% | -6 | ? | ?
COc1cccc(-c2nc(N3CCCCC3)c3ccccc3n2)c1O | ? | ? | ? | 21µM* | 26µM*
CN(C)S(=O)(=O)c1ccc2nnn(OCC(=O)NC3CCS(=O)(=O)C3)c2c1 (configuration not stated) | 10% | -1% | 9 | 6% | 9%
O=C(Nc1ccc(Cl)cc1)c1ccc(-n2cnnc2)cc1 | · | · | · | 0% | 7%
Cc1ccc(NC(=O)CN(C)C(=O)c2ccccc2Cc2ccccc2)cc1 | -1% | -21% | -58* | ? | ?
COc1ccc(/C=C/C(=O)Nc2c(C)nn(C)c2C)cc1COc1ccc(Cl)cc1Br | 24% | -7% | ? | ? | 18µM*
CCN1CCN(Cc2ccc(NC(=O)c3ccc(C)c(NC(=O)c4c[nH]c5cc(C(F)(F)F)ccc5c4=O)c3)cc2C(F)(F)F)CC1 | 3.3µM* | 3.3µM* | -105* | 4.1µM* | 4.6µM*
COc1cccc2c(Cl)c(CC=C(Cl)Cl)c(C)nc12 | -7% | -4% | -50* | -29% | -29%
Cc1cc(C(=O)CSc2nc3ccc(Cl)cc3[nH]2)c(C)n1C | -30% | -10% | -6 | ? | ?
CC[C@]12c3[nH]c4ccc(Cl)cc4c3CCN1C(=O)[C@@H](CC(=O)NCC13CC4CC(CC(C4)C1)C3)C[C@@H]2C(=O)N1CCN(C(=O)c2ccco2)CC1 | ? | 18µM* | -26 | 13µM* | ?
SMILES | HT1080-NT tox | HT1080 IDH1KD tx | IL-1B inflam inh | DT40 TDP1 no CPT | DT40 TDP1 CPT
CCN1CCN(CC(=O)Nc2sc3c(c2C#N)CCC(C)C3)CC1 (configuration not stated) | 18µM* | ? | -4 | 18µM* | ?
COc1ccccc1CN1C[C@@H]2C[C@@H](c3ccc(C)cc3)N3CCC[C@@]23C1=O | -8% | -17% | -28 | ? | -23%
Cc1ccc(Sc2c(CO)c(-c3ccccc3)nn2C)cc1 | 0.73µM* | 1.2µM* | -11 | 0.73µM* | 1.2µM*
COc1ccc2oc(C(=O)Nc3nnc(C)s3)c(C)c2c1 | 9% | 12% | -29 | -11% | -26%
COc1ccc(-c2cc(C(=O)N3CCN(c4cccc(C)c4C)CC3)c3ccccc3n2)cc1OC | -13% | -24% | -9 | 13µM* | ?
CCCNC(=O)C(Cc1ccc(I)cc1)NC(=O)c1ccc2ccccc2n1 (configuration not stated) | -5% | -4% | -1 | 21µM* | ?
CCC(C(=O)N1CCC(N2CCCCC2)CC1)n1nc(C)c2sc3ccccc3c2c1=O (configuration not stated) | 0% | 0% | 2 | -27% | -19%
COc1ccc(OC)c(NC(=O)c2ccccc2N(Cc2ccccc2)S(C)(=O)=O)c1 | -1% | 0% | ? | ? | 15µM*
c1ccc(CCNc2ccnc3cc4ccccc4cc23)cc1 | 18µM* | 21µM* | -102* | 7.3µM* | 5.8µM*
Cc1onc(-c2ccccc2)c1C(=O)OCC(=O)c1ccccc1 | 1% | -5% | 21 | ? | -1%
Cc1ccc(C)c(COC(=O)c2cc([N+](=O)[O-])ccc2N2CCOCC2)c1 | ? | ? | 31 | ? | ?
O=c1[nH]c(CN2CCN(S(=O)(=O)/C=C/c3ccccc3)CC2)nc2cc(Cl)ccc12 | 9.2µM* | 21µM* | -8 | ? | ?
CCCC12CN3CC(CCC)(CN(C1)C3c1ccccc1)C2=O (configuration not stated) | · | · | · | ? | 4.1µM*
O=S(=O)(NCC1CCCO1)c1ccc(-c2ccc(S(=O)(=O)NCC3CCCO3)cc2)cc1 (configuration not stated) | -10% | -29% | -2 | 1.8µM* | 0.65µM*
COc1ccc(-c2ccnc(SCC(=O)c3ccc(Br)cc3)n2)cc1 | 13% | 12% | -2 | ? | ?
